Test results: article PMC7862700, “An all-to-all approach to the identification of sequence-specific readers for epigenetic DNA modifications on cytosine”

Legend:
Test in all cases: DAPPL (digital affinity profiling via proximity ligation, sequencing); 10 mM Tris-HCl pH 7.5, 50 mM NaCl, 1 mM DTT, 4% glycerol, room temperature, 30 min; GST-TFs on glutathione beads, 16-mer random dsDNA library, 0.1% formaldehyde crosslink after washing; high values mean tight binding
Details in all cases: protein: recombinant; tags: N-terminal GST; dsDNA, one strand shown
FLI1 = molecular target: T1, FLI1 (Homo sapiens, UniProt Q01543 1-452)
T1 sequence: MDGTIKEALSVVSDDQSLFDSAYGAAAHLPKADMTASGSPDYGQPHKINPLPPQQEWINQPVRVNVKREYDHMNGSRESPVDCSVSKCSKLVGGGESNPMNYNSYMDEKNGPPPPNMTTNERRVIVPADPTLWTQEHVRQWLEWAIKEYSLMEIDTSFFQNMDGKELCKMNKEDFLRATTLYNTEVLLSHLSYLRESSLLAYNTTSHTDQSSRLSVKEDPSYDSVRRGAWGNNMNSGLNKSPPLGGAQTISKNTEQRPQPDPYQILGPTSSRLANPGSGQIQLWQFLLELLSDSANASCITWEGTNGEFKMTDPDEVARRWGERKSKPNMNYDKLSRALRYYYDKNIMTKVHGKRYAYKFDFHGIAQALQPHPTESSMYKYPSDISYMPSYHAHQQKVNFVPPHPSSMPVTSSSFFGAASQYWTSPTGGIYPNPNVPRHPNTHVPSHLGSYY
Outline: (§1)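 Pools were built from human transcription factors expressed in yeast as GST fusions, captured on glutathione beads and DNA-barcoded, along with a tag-only sample. Incubation with 200 nmole of a 16-mer random double-stranded DNA library lasted 30 min at room temperature in Tris/NaCl/DTT/glycerol buffer, and was followed by washing, 0.1% formaldehyde crosslinking, proximity ligation, PCR amplification and Illumina NextSeq500 sequencing. Binding signal is the quotient of each hexamer's read frequency for a factor and its frequency for the tag-only sample.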

ELK1 = molecular target: T2, ELK1 (Homo sapiens, UniProt P19419 1-428)
T2 sequence: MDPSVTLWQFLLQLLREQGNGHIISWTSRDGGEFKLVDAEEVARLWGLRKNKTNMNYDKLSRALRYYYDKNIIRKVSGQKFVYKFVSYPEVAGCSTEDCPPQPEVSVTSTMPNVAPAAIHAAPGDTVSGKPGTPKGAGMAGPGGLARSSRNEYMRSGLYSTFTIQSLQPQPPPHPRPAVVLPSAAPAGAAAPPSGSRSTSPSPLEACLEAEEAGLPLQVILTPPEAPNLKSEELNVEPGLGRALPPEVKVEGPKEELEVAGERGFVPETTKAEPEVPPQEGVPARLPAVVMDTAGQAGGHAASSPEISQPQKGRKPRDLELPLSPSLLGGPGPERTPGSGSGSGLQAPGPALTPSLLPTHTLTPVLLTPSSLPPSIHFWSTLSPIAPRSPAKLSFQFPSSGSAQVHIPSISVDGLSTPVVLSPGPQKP
Outline: as §1

GABPA = molecular target: T3, GABPA (Homo sapiens, UniProt Q06546 1-454)
T3 sequence: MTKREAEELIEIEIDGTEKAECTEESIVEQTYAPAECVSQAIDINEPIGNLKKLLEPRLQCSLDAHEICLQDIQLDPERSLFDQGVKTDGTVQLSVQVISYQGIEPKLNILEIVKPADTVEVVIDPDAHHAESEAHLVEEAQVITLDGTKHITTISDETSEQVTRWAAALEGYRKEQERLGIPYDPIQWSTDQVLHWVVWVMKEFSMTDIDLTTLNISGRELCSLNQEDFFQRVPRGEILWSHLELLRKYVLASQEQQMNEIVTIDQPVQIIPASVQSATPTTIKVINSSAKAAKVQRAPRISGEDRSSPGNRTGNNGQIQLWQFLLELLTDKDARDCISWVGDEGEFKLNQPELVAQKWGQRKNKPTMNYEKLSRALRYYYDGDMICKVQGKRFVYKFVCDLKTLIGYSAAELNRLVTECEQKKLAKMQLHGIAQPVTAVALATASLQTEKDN
Outline: as §1

ERG = molecular target: T4, ERG (Homo sapiens, UniProt P11308 1-479)
T4 sequence: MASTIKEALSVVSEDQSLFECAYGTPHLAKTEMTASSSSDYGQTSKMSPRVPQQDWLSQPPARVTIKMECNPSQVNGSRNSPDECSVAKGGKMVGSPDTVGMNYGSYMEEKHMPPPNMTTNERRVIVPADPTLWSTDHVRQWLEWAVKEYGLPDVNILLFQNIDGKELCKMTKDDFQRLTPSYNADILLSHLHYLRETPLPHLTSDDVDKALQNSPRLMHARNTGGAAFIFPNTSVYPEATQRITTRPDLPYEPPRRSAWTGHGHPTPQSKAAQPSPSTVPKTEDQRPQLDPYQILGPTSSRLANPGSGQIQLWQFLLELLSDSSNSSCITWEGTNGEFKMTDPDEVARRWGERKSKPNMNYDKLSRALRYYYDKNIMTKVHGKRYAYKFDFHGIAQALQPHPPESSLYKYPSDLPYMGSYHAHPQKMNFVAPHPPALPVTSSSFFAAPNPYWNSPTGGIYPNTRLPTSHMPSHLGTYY
Outline: as §1

ELF1 = ELF1 (Homo sapiens, UniProt P32519 1-619)
Outline: as §1

EHF = molecular target: T5, EHF (Homo sapiens, UniProt Q9NZC4 1-300)
T5 sequence: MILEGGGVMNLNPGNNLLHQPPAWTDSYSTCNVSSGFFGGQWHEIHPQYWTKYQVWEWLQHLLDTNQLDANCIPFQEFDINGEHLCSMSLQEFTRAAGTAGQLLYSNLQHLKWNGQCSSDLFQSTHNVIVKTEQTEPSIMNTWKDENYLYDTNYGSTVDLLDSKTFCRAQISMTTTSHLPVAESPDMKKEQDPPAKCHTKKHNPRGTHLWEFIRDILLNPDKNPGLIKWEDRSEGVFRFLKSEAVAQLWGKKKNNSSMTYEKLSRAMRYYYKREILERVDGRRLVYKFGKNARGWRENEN
Outline: as §1

SPI1 = SPI1 (Homo sapiens, UniProt P17947 1-270)
Outline: as §1

SPIB = SPIB (Homo sapiens, UniProt Q01892 1-262)
Outline: as §1

FEV = molecular target: T6, FEV (Homo sapiens, UniProt Q99581 1-238)
T6 sequence: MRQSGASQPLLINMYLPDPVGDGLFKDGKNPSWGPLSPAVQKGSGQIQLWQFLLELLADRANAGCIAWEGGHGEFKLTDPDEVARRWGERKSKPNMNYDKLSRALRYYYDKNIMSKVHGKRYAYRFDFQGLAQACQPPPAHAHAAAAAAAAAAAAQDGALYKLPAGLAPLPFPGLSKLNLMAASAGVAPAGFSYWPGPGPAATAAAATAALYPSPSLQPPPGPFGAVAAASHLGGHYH
Outline: as §1

ETV5 = ETV5 (Homo sapiens, UniProt P41161 1-510)
Outline: as §1

SPIC = molecular target: T7, SPIC (Homo sapiens, UniProt Q8N5J4 1-248)
T7 sequence: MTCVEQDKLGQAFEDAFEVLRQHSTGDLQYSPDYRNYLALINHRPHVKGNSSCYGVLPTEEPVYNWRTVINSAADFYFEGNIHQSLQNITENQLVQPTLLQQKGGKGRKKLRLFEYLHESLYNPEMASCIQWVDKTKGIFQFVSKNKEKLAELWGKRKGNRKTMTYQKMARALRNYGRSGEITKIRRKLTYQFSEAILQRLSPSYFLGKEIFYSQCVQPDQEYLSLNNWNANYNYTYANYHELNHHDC
Outline: as §1

ELF4 = ELF4 (Homo sapiens, UniProt Q99607 1-663)
Outline: as §1

ELK4 = molecular target: T8, ELK4 (Homo sapiens, UniProt P28324-2 1-405)
T8 sequence: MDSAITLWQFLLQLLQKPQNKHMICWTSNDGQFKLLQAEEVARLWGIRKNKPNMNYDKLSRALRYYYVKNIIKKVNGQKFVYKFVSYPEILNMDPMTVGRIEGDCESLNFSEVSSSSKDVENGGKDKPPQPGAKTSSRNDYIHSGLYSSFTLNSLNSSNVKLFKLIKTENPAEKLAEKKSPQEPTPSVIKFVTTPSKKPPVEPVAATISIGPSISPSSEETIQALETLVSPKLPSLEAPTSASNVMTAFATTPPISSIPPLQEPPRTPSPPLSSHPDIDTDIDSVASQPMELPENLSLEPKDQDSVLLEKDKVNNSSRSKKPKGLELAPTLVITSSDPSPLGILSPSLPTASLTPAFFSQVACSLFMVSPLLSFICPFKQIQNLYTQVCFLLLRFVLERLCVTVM
Outline: as §1

ETV2 = molecular target: T9, ETV2 (Homo sapiens, UniProt O00321 1-342)
T9 sequence: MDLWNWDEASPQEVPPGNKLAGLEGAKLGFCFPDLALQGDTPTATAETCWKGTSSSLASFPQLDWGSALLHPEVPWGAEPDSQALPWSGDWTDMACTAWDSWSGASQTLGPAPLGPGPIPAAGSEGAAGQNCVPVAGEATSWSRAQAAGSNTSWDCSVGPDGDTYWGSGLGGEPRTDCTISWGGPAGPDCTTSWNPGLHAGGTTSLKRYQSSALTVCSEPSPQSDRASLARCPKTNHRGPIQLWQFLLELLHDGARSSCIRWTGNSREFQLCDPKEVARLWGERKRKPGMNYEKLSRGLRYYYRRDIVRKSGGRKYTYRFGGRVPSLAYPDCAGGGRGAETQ
Outline: as §1

ELF3 = molecular target: T10, ELF3 (Homo sapiens, UniProt P78545 1-371)
T10 sequence: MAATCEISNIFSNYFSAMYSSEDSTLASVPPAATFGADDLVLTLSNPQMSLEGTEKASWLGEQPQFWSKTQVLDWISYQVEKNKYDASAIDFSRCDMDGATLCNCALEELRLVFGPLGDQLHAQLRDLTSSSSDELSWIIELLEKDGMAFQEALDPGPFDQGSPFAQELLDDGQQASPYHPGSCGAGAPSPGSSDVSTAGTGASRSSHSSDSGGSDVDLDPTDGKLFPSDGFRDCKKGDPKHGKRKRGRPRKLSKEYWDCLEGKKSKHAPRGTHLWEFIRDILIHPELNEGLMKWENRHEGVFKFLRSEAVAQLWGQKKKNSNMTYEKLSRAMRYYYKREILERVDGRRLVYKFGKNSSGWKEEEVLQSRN
Outline: as §1

ETV1 = ETV1 (Homo sapiens, UniProt P50549 1-477)
Outline: as §1

ELF1, sequence (P32519 whole entry): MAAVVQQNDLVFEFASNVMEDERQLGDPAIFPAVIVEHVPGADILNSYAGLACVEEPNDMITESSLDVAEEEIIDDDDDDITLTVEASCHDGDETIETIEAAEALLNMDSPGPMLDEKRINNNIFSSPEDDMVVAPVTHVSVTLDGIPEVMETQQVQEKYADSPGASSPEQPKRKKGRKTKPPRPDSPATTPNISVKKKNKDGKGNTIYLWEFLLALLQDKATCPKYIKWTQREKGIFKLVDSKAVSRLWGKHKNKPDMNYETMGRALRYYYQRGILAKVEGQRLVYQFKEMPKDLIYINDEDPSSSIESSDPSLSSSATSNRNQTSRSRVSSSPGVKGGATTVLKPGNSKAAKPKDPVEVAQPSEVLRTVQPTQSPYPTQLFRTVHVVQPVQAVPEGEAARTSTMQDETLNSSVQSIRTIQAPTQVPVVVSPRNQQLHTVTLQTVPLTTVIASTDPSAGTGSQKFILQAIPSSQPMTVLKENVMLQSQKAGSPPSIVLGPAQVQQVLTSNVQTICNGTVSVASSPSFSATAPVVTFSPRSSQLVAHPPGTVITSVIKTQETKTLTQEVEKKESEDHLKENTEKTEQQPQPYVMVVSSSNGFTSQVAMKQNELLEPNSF
ETV1, sequence (P50549 whole entry): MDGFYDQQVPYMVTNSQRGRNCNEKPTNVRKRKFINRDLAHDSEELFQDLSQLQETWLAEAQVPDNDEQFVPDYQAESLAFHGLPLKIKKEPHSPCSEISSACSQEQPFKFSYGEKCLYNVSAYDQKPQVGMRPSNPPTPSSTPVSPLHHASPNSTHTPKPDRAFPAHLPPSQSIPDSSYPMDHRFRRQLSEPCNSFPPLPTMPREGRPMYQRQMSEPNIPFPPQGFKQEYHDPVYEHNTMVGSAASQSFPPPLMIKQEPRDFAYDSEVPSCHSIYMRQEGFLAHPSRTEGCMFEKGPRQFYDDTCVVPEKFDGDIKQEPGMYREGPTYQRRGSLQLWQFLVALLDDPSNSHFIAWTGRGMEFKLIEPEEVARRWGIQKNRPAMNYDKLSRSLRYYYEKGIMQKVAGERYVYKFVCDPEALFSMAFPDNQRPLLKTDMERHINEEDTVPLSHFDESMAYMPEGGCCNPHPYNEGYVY
ELF4, sequence (Q99607 whole entry): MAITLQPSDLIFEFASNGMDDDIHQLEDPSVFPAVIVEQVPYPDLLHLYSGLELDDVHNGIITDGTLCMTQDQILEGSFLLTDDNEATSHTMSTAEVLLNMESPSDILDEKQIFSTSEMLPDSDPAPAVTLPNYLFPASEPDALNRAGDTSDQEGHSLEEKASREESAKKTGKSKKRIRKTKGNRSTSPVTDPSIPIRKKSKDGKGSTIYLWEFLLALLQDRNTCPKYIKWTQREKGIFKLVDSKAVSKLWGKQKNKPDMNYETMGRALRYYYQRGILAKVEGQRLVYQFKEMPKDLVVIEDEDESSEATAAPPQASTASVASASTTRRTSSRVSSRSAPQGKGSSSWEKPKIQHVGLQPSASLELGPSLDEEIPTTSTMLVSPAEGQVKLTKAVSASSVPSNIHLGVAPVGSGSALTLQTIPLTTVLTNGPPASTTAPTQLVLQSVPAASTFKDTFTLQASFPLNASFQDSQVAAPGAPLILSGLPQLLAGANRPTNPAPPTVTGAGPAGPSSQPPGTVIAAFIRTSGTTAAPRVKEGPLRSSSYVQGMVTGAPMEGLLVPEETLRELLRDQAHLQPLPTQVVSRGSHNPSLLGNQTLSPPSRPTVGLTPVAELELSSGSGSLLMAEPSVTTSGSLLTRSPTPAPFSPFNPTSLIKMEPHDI
ETV5, sequence (P41161 whole entry): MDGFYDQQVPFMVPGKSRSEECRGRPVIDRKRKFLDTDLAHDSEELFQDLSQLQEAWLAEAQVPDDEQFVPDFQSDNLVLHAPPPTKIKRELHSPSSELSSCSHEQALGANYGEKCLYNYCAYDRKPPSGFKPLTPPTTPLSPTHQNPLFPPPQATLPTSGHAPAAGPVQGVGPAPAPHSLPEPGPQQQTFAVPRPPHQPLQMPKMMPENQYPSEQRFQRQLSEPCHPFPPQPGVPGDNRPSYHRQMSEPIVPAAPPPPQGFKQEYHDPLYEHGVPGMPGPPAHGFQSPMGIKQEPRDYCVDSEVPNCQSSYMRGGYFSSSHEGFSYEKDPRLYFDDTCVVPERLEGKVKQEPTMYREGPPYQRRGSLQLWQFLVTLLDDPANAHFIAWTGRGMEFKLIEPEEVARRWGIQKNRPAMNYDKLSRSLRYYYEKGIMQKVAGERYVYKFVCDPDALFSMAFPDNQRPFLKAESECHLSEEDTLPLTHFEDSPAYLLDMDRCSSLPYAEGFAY
SPIB, sequence (Q01892 whole entry): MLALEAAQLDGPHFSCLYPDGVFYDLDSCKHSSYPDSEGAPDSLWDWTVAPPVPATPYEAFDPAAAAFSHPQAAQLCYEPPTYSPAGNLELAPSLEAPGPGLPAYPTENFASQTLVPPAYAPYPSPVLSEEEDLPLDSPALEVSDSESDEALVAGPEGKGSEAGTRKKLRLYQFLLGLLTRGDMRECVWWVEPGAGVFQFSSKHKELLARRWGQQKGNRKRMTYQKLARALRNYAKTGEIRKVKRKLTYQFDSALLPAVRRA

Sequence: AACGCC
- binding signal (FLI1): 1.07 fold enrichment (6-mer frequency, TF over GST control)
- binding signal (ELK1): 1.1 fold enrichment (6-mer frequency, TF over GST control)
- binding signal (GABPA): 1.08 fold enrichment (6-mer frequency, TF over GST control)
- binding signal (ERG): 1.06 fold enrichment (6-mer frequency, TF over GST control)
- binding signal (ELF1): 1.09 fold enrichment (6-mer frequency, TF over GST control)
- binding signal (EHF): 1.15 fold enrichment (6-mer frequency, TF over GST control)
- binding signal (SPI1): 1.06 fold enrichment (6-mer frequency, TF over GST control)
- binding signal (SPIB): 1.11 fold enrichment (6-mer frequency, TF over GST control)
- binding signal (FEV): 1.11 fold enrichment (6-mer frequency, TF over GST control)
- binding signal (ETV5): 1.07 fold enrichment (6-mer frequency, TF over GST control)
- binding signal (SPIC): 1.03 fold enrichment (6-mer frequency, TF over GST control)
- binding signal (ELF4): 1.15 fold enrichment (6-mer frequency, TF over GST control)
- binding signal (ELK4): 1.2 fold enrichment (6-mer frequency, TF over GST control)
- binding signal (ETV2): 1.08 fold enrichment (6-mer frequency, TF over GST control)
- binding signal (ELF3): 1.08 fold enrichment (6-mer frequency, TF over GST control)
- binding signal (ETV1): 1.1 fold enrichment (6-mer frequency, TF over GST control)

Sequence: CTGTTG
- binding signal (FLI1): 1.08 fold enrichment (6-mer frequency, TF over GST control)
- binding signal (ELK1): 1.02 fold enrichment (6-mer frequency, TF over GST control)
- binding signal (GABPA): 1.11 fold enrichment (6-mer frequency, TF over GST control)
- binding signal (ERG): 1.09 fold enrichment (6-mer frequency, TF over GST control)
- binding signal (ELF1): 1.1 fold enrichment (6-mer frequency, TF over GST control)
- binding signal (EHF): 1.13 fold enrichment (6-mer frequency, TF over GST control)
- binding signal (SPI1): 1.16 fold enrichment (6-mer frequency, TF over GST control)
- binding signal (SPIB): 1.15 fold enrichment (6-mer frequency, TF over GST control)
- binding signal (FEV): 1.06 fold enrichment (6-mer frequency, TF over GST control)
- binding signal (ETV5): 1.03 fold enrichment (6-mer frequency, TF over GST control)
- binding signal (SPIC): 1.12 fold enrichment (6-mer frequency, TF over GST control)
- binding signal (ELF4): 1.17 fold enrichment (6-mer frequency, TF over GST control)
- binding signal (ELK4): 1.1 fold enrichment (6-mer frequency, TF over GST control)
- binding signal (ETV2): 1.13 fold enrichment (6-mer frequency, TF over GST control)
- binding signal (ELF3): 1.03 fold enrichment (6-mer frequency, TF over GST control)
- binding signal (ETV1): 1.09 fold enrichment (6-mer frequency, TF over GST control)

Sequence: AACACC
- binding signal (FLI1): 1.19 fold enrichment (6-mer frequency, TF over GST control)
- binding signal (ELK1): 1.18 fold enrichment (6-mer frequency, TF over GST control)
- binding signal (GABPA): 1.11 fold enrichment (6-mer frequency, TF over GST control)
- binding signal (ERG): 1.15 fold enrichment (6-mer frequency, TF over GST control)
- binding signal (ELF1): 1.11 fold enrichment (6-mer frequency, TF over GST control)
- binding signal (EHF): 1.12 fold enrichment (6-mer frequency, TF over GST control)
- binding signal (SPI1): 1.04 fold enrichment (6-mer frequency, TF over GST control)
- binding signal (SPIB): 1.16 fold enrichment (6-mer frequency, TF over GST control)
- binding signal (FEV): 1.15 fold enrichment (6-mer frequency, TF over GST control)
- binding signal (ETV5): 1.04 fold enrichment (6-mer frequency, TF over GST control)
- binding signal (SPIC): 1.02 fold enrichment (6-mer frequency, TF over GST control)
- binding signal (ELF4): 1.14 fold enrichment (6-mer frequency, TF over GST control)
- binding signal (ELK4): 1.13 fold enrichment (6-mer frequency, TF over GST control)
- binding signal (ETV2): 1.15 fold enrichment (6-mer frequency, TF over GST control)
- binding signal (ELF3): 1.09 fold enrichment (6-mer frequency, TF over GST control)
- binding signal (ETV1): 1.13 fold enrichment (6-mer frequency, TF over GST control)
